# PubChem BioAssay (NCI)
# Compounds without any hit were thinned out: in the full panel of roughly 83,000, 20% have a hit.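 Values shown are percent growth following 48 h exposure of cells in 96-well plates to a single concentration of compound; below 10 was considered active.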 Activity calls are given as the source filed them.
# Tested on: COLO 205 colon
# Experiment: NCI-60 one-dose screen, 48 h (100 = growth as untreated, 0 = no growth, -100 = all killed)
# Conditions: 10 µM unless noted
row,Compound,growth
1,O=C(O)C1CN(c2cccc(Cl)c2)N(c2cccc(Cl)c2)C1=O (stereo not given),94.5% (inactive)
2,COc1ccc2c(c1)c(-c1ccc(-c3cn(C)c4ccc(OC)cc34)[nH]1)cn2C,-58.2% (active)
3,CCN1CCN(CC(=O)Nc2nc3ccc(NCc4ccc(Br)cc4)cc3s2)CC1,-48.9% (active)
4,CC(C)c1ccc(-n2c(=S)[nH]c3sc4c(c3c2=O)CCC(=O)C4)cc1,92.7% (inactive)
5,Cc1nc2sc(C(=O)Nc3cccc(Cl)c3)c(N)c2cc1C(O)c1ccccc1 (stereo not given),20.8% (inactive)
6,Cc1cscc(C)c1=S,96.2% (inactive)
7,COc1ccc(C2=NN(C(=O)c3cc(OC)c(OC)c(OC)c3)C(c3ccc(N(C)C)cc3)C2)cc1 (stereo not given),5.9% (active)
8,CN(C)c1ccc(/C=C2/C=C(c3ccccc3)OC2=O)cc1,99.3% (inactive)
9,CN1CCN(c2ccc3c(c2)nc(NNC(=O)c2cnccn2)c2cccn23)CC1,3.54% (active)
10,CN(CCC#N)c1ccc(/C=C2\NC(=O)NC2=O)cc1,95.8% (inactive)
11,COc1ccc(C(c2cc(OC)c(OC)c(OC)c2)N2CCCC2)cc1 (stereo not given),71.2% (inactive)
12,O=C(/C=C/c1ccc(Br)cc1)c1ccc(-n2cc(CN3CCN(c4cc5c(cc4F)c(=O)c(C(=O)O)cn5C4CC4)CC3)nn2)cc1,107% (inactive)
13,CCOC(=O)n1cc(-c2nonc2-c2cn(C)c3ccccc23)c2ccccc21,24.3% (inactive)
14,CCOC(=O)c1n[nH]n2c1nc(=O)c1cnn(C)c12,111% (inactive)
15,C#CC#CC#CC#CC#CC#CC#CC#CCC1OCC(COC(=O)O[C@@H](C(=O)O[C@H]2C[C@@]3(O)[C@@H](OC(=O)c4ccccc4)[C@@H]4[C@]5(OC(C)=O)CO[C@@H]5C[C@H](O)[C@@]4(C)C(=O)[C@H](OC(C)=O)C(=C2C)C3(C)C)[C@@H](NC(=O)c2ccccc2)c2ccccc2)O1 (stereo not given in full),12.6% (inactive)
16,CCn1cc(C(=O)N/N=C/c2ccc(Br)cc2)c(=O)c2cc(F)c(N3CCNC(C)C3)c(F)c21 (stereo not given),32.1% (inactive)
17,CCSC1=CC(=O)c2ccccc2C1=O,96.9% (inactive)
18,N#Cc1c(NC(=O)c2cccs2)[n+]([O-])c2ccc(Cl)cc2[n+]1[O-],113% (inactive)
19,O=C(c1ccc(Cl)cc1Cl)N1c2ccccc2Sc2ccccc21,45% (inactive)
20,CN(C)c1ccc(/C=C/C(=O)c2ccc(Nc3nc(Nc4ccc(F)cc4)nc(Nc4ccc(Cl)cc4)n3)cc2)cc1,64.2% (inactive)

row,Compound,growth
1,CCN1C(=O)N(CC)C2C1NN=c1s/c(=C3\C(=O)N(CCc4ccccc4)c4ccccc43)c(=O)n12 (stereo not given),7.44% (active)
2,Cn1c(/C=C/[N+](=O)[O-])cc2ccccc21,12.5% (inactive)
3,CCN(CCO)CC(C)Nc1ccc([N+](=O)[O-])c2sc3ccccc3c(=O)c12 (stereo not given),15% (inactive)
4,CCOC(=O)C1CCN(c2ccc(N3C[C@@H](CNCc4ccc(C(=N)N)cc4)OC3=O)cc2)CC1,103% (inactive)
5,CC1=NN(c2ccc(Cl)cc2)CC1(C)N=O (stereo not given),67.3% (inactive)
6,CCN1C(=O)N(CC)C2C1NN=c1s/c(=C\c3ccccc3Br)c(=O)n12 (stereo not given),3.13% (active)
7,Cc1cc(N2CCN(C)CC2)nc(NCc2cc(Nc3ccnc4cc(Cl)ccc34)ccc2F)n1,-61.6% (active)
8,c1ccc2cc(Cn3c[n+](Cc4ccc5ccccc5c4)c4ccccc43)ccc2c1,-80.7% (active)
9,Cc1ccc2[nH]c(-c3ccc(S(C)(=O)=O)cc3)c(/C=N/N=C(N)N)c2c1,49% (inactive)
10,COc1ccc(-c2cc(C(=O)N3N=C(c4ccc(N)cc4)CC3c3ccccc3)c3ccccc3n2)cc1 (stereo not given),10.8% (inactive)
11,COc1cccc(/C=C/C(=O)c2cc3c(N)c(C(=O)Nc4cccc(Cl)c4C)sc3nc2C)c1,-27.1% (active)
12,O=C(CBr)CN1C(=O)c2ccccc2C1=O,101% (inactive)
13,C=C(CN1CC=CCC1)[C@@H]1CC[C@]2(CO)CC[C@]3(C)[C@H](CC[C@@H]4[C@@]5(C)CC[C@H](O)C(C)(C)[C@@H]5CC[C@]43C)[C@@H]12,108% (inactive)
14,N=C(N)c1ccc(-c2ccc(-c3ccc(Cl)cc3)o2)o1,-78.6% (active)
15,CC(O)c1ncc(/C=C2\SC(=S)N(Cc3ccccc3)C2=O)s1 (stereo not given),96.2% (inactive)
16,O=C(/C=C\c1ccco1)/C=C/c1ccco1,106% (inactive)
17,CCCCNC1=C(OCC)C(=O)c2ccccc2C1=O,116% (inactive)
18,C#CC#CC#CC#CC#CC#CC#CC#CC[C@H]1OC[C@H](COC(=O)O[C@@H](C(=O)O[C@H]2C[C@@]3(O)[C@@H](OC(=O)c4ccccc4)[C@@H]4[C@]5(OC(C)=O)CO[C@@H]5C[C@H](O)[C@@]4(C)C(=O)[C@H](OC(C)=O)C(=C2C)C3(C)C)[C@@H](NC(=O)c2ccccc2)c2ccccc2)O1,19.3% (inactive)
19,CCn1c2ccc(O)cc2c2c(C)c3c[n+](C(C)C)ccc3c(C)c21,13.1% (inactive)
20,C=CCOC(=O)C1=C(C)NC(=O)NC1c1c(Cl)n(C)c2ccccc12 (stereo not given),111% (inactive)
